Screening results from PubChem BioAssay.
AID inh: activation induced cytidine deaminase inhibition; Q9GZX7; 91,000 compounds, 0.32% hits; Potency, µM (highest dose often 115 µM), actives largely listed as inhibitors; AID deamination FRET fluorescence, UDG-coupled, 4 h; AID 1347428; note: nearly all actives have a fitted effect of over 25% in size
Target sequence (Q9GZX7 whole entry, looked up): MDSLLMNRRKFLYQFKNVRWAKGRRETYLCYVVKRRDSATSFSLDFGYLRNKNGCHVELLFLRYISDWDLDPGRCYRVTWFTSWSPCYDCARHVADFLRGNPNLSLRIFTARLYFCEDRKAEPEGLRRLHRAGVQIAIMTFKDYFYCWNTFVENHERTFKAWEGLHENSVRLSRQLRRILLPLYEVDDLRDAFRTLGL
UDG counter: blocks uracil-DNA glycosylase in AID counter-screen. FRET deamination/UDG coupled assay, UDG read, 4 h. Potency, µM (top dose mostly 115 µM), inactives show at the top dose activity change, negative = inhibition, most hits filed as inhibitors. 91,000 compounds, 0.14% hits; note: nearly all actives have a fitted effect of over 65% in size
* = called active by the depositor; i = inactive; u = inconclusive; ! = not active in a repeat; [ ] = dose if it differs, or a comment. Sampled rows, rich in hits. Any-hit rate of the full collection: about 0.47%. Calls come from the whole dose curve; as a rule, active = well fitted curve in the direction sought with a large enough effect; inconclusive = small, poorly fitted or top-dose-only effect, or another doubt; inactive = no such curve, though single readings can be large; an effect the other way counts as inactive or inconclusive. % is set by controls: 0 for no effect and ±100 for the full control effect; potency is the fitted concentration of half-maximal effect.

SMILES	AID inh	UDG counter
CC1(C)CC(CCN2CCC(Cc3ccccc3)CC2)(c2cccc(C(F)(F)F)c2)CCO1 (configuration not stated)	i	-1.9%
Oc1cccc(/C=C/c2nc3ccccc3s2)c1	i	13.4%
CN(C)C(=O)C1CCC(C)(C(=O)O)C1(C)CI (configuration not stated)	i	-12.8%
O=C1c2ccccc2C(=O)C1(c1ccccc1)N1CCN(c2cccc(Cl)c2)CC1	i	-7.6%
COc1ccc(/C=C/C(=O)c2ccc(O)c(CCCl)c2)cc1C	i	-6.0%
O=C(O)C/C(=C/c1cccc(Br)c1)c1nc2ccccc2s1	i	7.3%
CCCCCc1ccc(-c2ccc(C(=O)O)cc2)cc1	i	-5.7%
COCCNC(=O)c1ccc2c(c1)N(Cc1c(F)cccc1Cl)C(=O)c1ccccc1S2	i	-11.3%
CCCCCCCCc1ccc(-c2ccc(C(=O)O)cc2)cc1	89.1µM*!	-2.5%
COc1cccc(-c2cc(=O)[nH]c(Nc3nc(C)c4ccccc4n3)n2)c1	22.4µM*	-8.9%
O=C1c2ccccc2C(=O)C1(c1ccccc1)N1CCN(c2cccc(C(F)(F)F)c2)CC1	25.1µM*	-14.1%
CN(C(=O)c1nc(-c2cccc(F)c2)n2c1CCCCC2)c1ccccc1F	i	-2.1%
COc1ccc(S(=O)(=O)N(CC(=O)Nc2cc(C)cc(C)c2)c2ccc(Cl)cc2)cc1	i	-0.8%
CCN(CC)S(=O)(=O)c1cc(-c2nnc(Nc3ccc(OC)c(C(N)=O)c3)c3ccccc23)ccc1C	35.5µM*	u
CCOC(=O)N1CCc2c(sc(NCc3cccc(F)c3)c2C(=O)Nc2ccc(OC)cc2)C1	i	u
C/C=C/C=N/NC(=O)C(O)c1ccccc1 (configuration not stated)	i	4.7%
Nc1ccc(C2=CSC3=NCCCN23)cc1	i	-1.7%
CCN(CCCNC(=O)c1cc2c(Cl)nc3ccccc3c2s1)Cc1ccccc1	u	-19.4%
Cc1ccc(NC(=O)Cc2nnc(SCC(=O)NC34CC5CC(CC(C5)C3)C4)n2C)cc1C	i	89.1µM*
Cc1ccc(Cc2nc3ccccc3nc2SCC(=O)N2CCC(C)CC2)cc1	u	-12.2%
Cc1cc2nc(SCC(=O)Nc3ccc(F)c(Cl)c3)[nH]c(=O)c2[nH]1	i	-3.4%
COc1ccc(S(=O)(=O)N2CCn3cccc3C2c2ccc(C)cc2)cc1C (configuration not stated)	i	79.4µM*
CCOC(=O)C1=C(C)NC(=O)NC1c1cn(-c2ccccc2)nc1-c1ccc(OC(C)C)cc1 (configuration not stated)	28.2µM*	-3.9%
COc1ccc(S(=O)(=O)N(CC(=O)Nc2cccc(C(F)(F)F)c2)c2ccc(C)cc2)cc1	25.1µM*	-11.2%
CC(=O)Nc1ccc(/C(C)=N/NC(N)=S)cc1	i	-9.7%
SMILES	AID inh	UDG counter
COc1cccc(-c2nn(C)c3sc(C(=O)N4CCN(c5cccc(C)c5)C(C)C4)cc23)c1 (configuration not stated)	39.8µM*	u
CCSc1nc2sc3c(c2c(=O)n1-c1ccc(C)c(Cl)c1)CCN(C(C)=O)C3	i	u
Cc1cccc(-n2cc(-c3ccccc3)c3c(N4CCC(C)CC4)ncnc32)c1	u	-4.4%[57.5 µM]
CC(=O)N1CCN(c2ncnc3c2c(-c2ccccc2)cn3-c2cccc(C)c2)CC1	u	79.4µM*
COc1ccc2cc(C(=O)N3CCN(c4ccccc4O)CC3)c(C)nc2c1	i	-2.0%
CC(CNC(=O)c1sc2ncccc2c1-n1cccc1)c1ccccc1 (configuration not stated)	79.4µM*	-17.3%
CCOC(=O)c1ccc(NC(=O)COC(=O)c2cn(CC)c3nc(C)ccc3c2=O)cc1	i	-0.4%
COc1ccc2cc(C(C)C(=O)NC3CCCCC3)ccc2c1 (configuration not stated)	i	-2.9%
COc1ccc(C(C)=O)cc1COC(=O)CCc1ccc2c(c1)OCO2	i	0.4%
CN1C(=O)Cc2cc(S(=O)(=O)CCC(=O)N3CCN(c4ccc(Cl)cc4)CC3)ccc21	i	89.1µM*
CCCCN(CC)CCNC(=O)c1cc2c(-c3ccc(Cl)cc3)nn(C)c2s1	89.1µM*	-28.9%
Cn1c(CC(=O)Nc2ccccc2)nnc1SCC(=O)NC12CC3CC(CC(C3)C1)C2	i	8.1%
Cc1ccc(C2CCN(C(=O)c3cnn(-c4ccc(C)cc4)c3C3CCN(C(=O)OC(C)(C)C)CC3)C2)cc1 (configuration not stated)	i	52.4%
Cc1[nH]c2ccccc2c1C(=O)C(C)OC(=O)c1cccc(F)c1 (configuration not stated)	i	-3.2%
CCCCCSc1nc2sc3c(c2c(=O)n1-c1ccccc1)CCN(C(C)=O)C3	25.1µM*	-21.9%
O=C(CN1CCC2(CC1)OCCO2)Nc1cccc(F)c1	i	-10.4%
CC(C)(C)c1ccc(-c2nc(SCCOc3ccc(Cl)cc3)n3[nH]c(=O)cc3n2)cc1	u	-5.0%
O=C(NCCc1c[nH]c2ccc(Cl)cc12)c1c(F)cccc1F	i	-8.7%
Cc1ccc(-n2[nH]c(CSc3nnnn3-c3ccccc3)cc2=O)cc1	i	89.1µM*
COc1ccccc1C(=O)Nc1ccc(OCc2cc(=O)n3cccc(C)c3n2)cc1	i	9.0%
OCCNc1nc(Nc2cccc(Cl)c2)nc2nccnc12	79.4µM*	1.3%
CCCc1nnc2c(=O)n(CC(=O)Nc3ccccc3C(=O)OCC)c3ccccc3n12	i	0.0%
CCN(CC)C1=NC(=O)C(CC(=O)Nc2cccc(C(=O)NCCc3ccccc3OC)c2)S1 (configuration not stated)	i	0.2%
COc1cccc(-c2nn(C)c3sc(C(=O)NCc4ccc(C)cc4)cc23)c1	u	89.1µM*
OCCNc1nc(Nc2ccc(Cl)c(Cl)c2)nc2nccnc12	35.5µM*	-3.7%
SMILES	AID inh	UDG counter
CCC(=O)c1ccc(OC(=O)c2ccc(C)c(Br)c2)cc1	i	-0.5%
CCCCCCc1cc2c(-c3ccccc3)cc(=O)oc2cc1O	i	5.4%
Cc1ccc(Cl)cc1NC(=O)Nc1nnc(N(C)Cc2ccccc2)s1	i	89.1µM*
Cc1ccc(NC(=O)c2c(C)nc3sc(C(=O)Nc4ccc(F)cc4)c(N)c3c2-c2ccc(Cl)cc2)c(C)c1	31.6µM*	89.1µM*
CCC1=Nc2cc(C(=O)NCc3ccccc3Cl)ccc2Sc2ccc(C)cc21	i	-5.6%
CS(=O)(=O)Cc1ccc(CNCc2ccccc2Cl)cc1	i	15.8µM*
CS(=O)(=O)Cc1ccc(CNCc2cccc3ccccc23)cc1	i	-0.3%
Fc1ccccc1Cn1c(-c2ccccc2)nc2ccccc21	44.7µM*	u
COc1ccc(CC(=O)Nc2ccc3nc(Nc4cccc(Cl)c4)cc(C)c3c2)cc1	i	-10.0%
Cc1ccc(OCC(O)Cn2c(N(C)Cc3ccccc3)nc3c2c(=O)[nH]c(=O)n3C)cc1 (configuration not stated)	i	7.6%
CCOC(=O)c1c(-c2ccc(OC)cc2)oc2ccc(OCc3ccc(F)cc3F)cc12	i	-5.3%[57.5 µM]
CCCCCCCCCCCCCCCCNC(=O)CC#N	i	0.5%
